# In the library only some 9% were active in any assay of this set; here they are far more common.
# HTT cytoprotect – Huntington cell model cytoprotection by ATP luminescence | PC12 HTT-Q103 induced, cytoprotection, ATP luminescence, 40 h | Potency, µM (top dose mostly 56.4 µM), hits mostly activators | 230,000 tested, 0.14% active | AID 1471; also: nearly all actives have a fitted effect of over 45% in size
#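 Stable PC12 Q103-GFP cells in serum-supplemented, phenol red-free DMEM; induction by tebufenozide at 100 nM final; compound dose series; cell viability quantified luminescently from ATP.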
# KinaseGlo FLuc – blocks Kinase-Glo luciferase, a counter-screen artifact; Q27757; Kinase-Glo luciferase, ATP luminescence, 8 min; Potency, µM (highest dose often 38.3 µM), most hits filed as inhibitors; 200,000 tested, 0.28% active; AID 1379; also: nearly all actives have a fitted effect of over 60% in size
#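 Compound is pinned into ATP-containing buffer (10 uM ATP, imidazole pH 7.2, 7 mM MgCl2). Kinase-Glo luciferase reagent is then added. Light output is recorded following an 8-min room-temperature incubation.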
# HPGD block – blocks human HPGD enzyme activity. purified HPGD, NADH fluorescence kinetic, PGE2 substrate. AID 894. P15428. 150,000 tested, 4.3% active. Potency, µM, usual class: inhibitors; active = well fitted inhibition curve with a large enough effect, not every such curve was filed as active; inconclusive = small, poorly fitted or top-dose-only effect, or another doubt; inactive = no such curve, though single readings can be large or run the other way
#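 20 nM HPGD preincubated 15 min at room temperature with compound in 50 mM Tris-HCl pH 8, 0.01% Tween 20. Started with 1 mM NAD+ and 30 uM prostaglandin E2; NADH fluorescence (360/450 nm) read 5 times over 30-s intervals, last minus first.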
# ALDH1A1 inh – inhibitors of human aldehyde dehydrogenase 1A1 | P00352 | Purified ALDH1A1, NADH fluorescence, propionaldehyde substrate | Potency, µM (top dose mostly 75.3 µM), usual class: inhibitors | 220,000 tested, 7.3% active | AID 1030; active = well fitted inhibition curve with a large enough effect, not every such curve was filed as active; inconclusive = small, poorly fitted or top-dose-only effect, or another doubt; inactive = no such curve, though single readings can be large or run the other way
# Target sequence (P00352 whole entry, looked up): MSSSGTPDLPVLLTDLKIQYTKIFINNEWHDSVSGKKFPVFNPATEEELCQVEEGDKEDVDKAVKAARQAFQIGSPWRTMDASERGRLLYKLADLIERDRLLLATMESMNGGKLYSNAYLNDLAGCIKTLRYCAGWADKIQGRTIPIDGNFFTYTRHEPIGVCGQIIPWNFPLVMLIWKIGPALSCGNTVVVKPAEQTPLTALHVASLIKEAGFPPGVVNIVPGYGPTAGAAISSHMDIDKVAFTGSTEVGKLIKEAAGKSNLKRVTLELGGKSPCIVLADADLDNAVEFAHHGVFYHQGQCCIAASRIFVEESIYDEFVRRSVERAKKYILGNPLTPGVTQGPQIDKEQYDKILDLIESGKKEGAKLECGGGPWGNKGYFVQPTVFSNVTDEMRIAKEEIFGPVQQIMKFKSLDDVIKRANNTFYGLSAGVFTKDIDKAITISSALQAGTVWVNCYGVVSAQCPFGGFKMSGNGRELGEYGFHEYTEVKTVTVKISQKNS
# HttQ103 aggreg – inhibitors of mutant huntingtin aggregate formation in PC12 cells. PC12 HttQ103-GFP aggregates, Acumen cytometry, 40 h. Potency, µM (top dose mostly 46.1 µM), actives largely listed as inhibitors. 220,000 tested, 1.1% active. AID 1688; also: nearly all actives have a fitted effect of over 60% in size
#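 Multiplexed with ATP-based cell death, this channel scores GFP aggregates in PC12 cells expressing inducible HTTex1-Q103-GFP. Induction used 100 nM tebufenozide; compounds were tested in concentration series.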
# LMNA splice mod – changes lamin A minigene splicing in HeLa cells | HeLa LMNA splicing GFP/RFP minigene ratio, 48 h | Potency, µM (doses to about 46.1 µM), most hits filed as inhibitors | 200,000 tested, 0.01% active | AID 1487; active = well fitted inhibition curve with a large enough effect in the signal ratio, with a control signal flat, not every such curve was filed as active; inconclusive = small, poorly fitted or top-dose-only effect, or effect the other way, or a change in a side signal; the % refers to the signal ratio
#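 Read-out is the ratio of GFP to DsRed2 object intensity, acquired by 488 nm laser-scanning cytometry on HeLa lamin A-EGFP minigene reporter cells. Compound incubation 48 hrs at 37 °C in Opti-MEM with 2% FBS; DMSO 0.5% final.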
# Hits are given with their value; . = inactive; ? = inconclusive; / = no result shown; [ ] = remark or other dose. Unless noted, calls follow the shape of the dose curve; as a rule, active = well fitted curve in the direction sought with a large enough effect; inconclusive = small, poorly fitted or top-dose-only effect, or another doubt; inactive = no such curve, though single readings can be large; an effect the other way counts as inactive or inconclusive.
SMILES,HTT cytoprotect,KinaseGlo FLuc,HPGD block,ALDH1A1 inh,HttQ103 aggreg,LMNA splice mod
COc1ccc(CC(=O)OCC(=O)Nc2ncc(Cl)cc2Cl)cc1,.,.,.,.,.,.
C[C@@]12CCC(=O)C=C1CC[C@@H]1[C@@H]2[C@H](O)C[C@]2(C)[C@@H]1CC[C@]2(O)C(=O)COC(=O)CCC(=O)O,.[1.9 µM],/,/,/,/,/
O=C(NCC1CCCO1)c1nn2c(c1Cl)NC(c1ccc(F)cc1)CC2C(F)(F)F (configuration not stated),.,.,.,.,.,.
CC(C)c1ccc(-n2cnn(-c3ncccc3[N+](=O)[O-])c2=O)cc1,.[10 µM],.,/,14µM,.[9.22 µM],/
Cc1cccc(NC(=O)/C(=C\c2ccc([N+](=O)[O-])o2)NC(=O)c2ccc(Cl)cc2)c1,.[10 µM],.,.,4.5µM,.,?
Cc1ccc(-c2nc(N)s[n+]2-c2ccccc2)cc1,.[10 µM],?,2.2µM,7.1µM,.,.
O=C(N/N=C/c1ccc(N2CCOCC2)o1)c1ccccc1[N+](=O)[O-],/,.,.,?,?,.
COc1ccc(CC(=O)Nc2cc(Cl)ccc2C(=O)O)cc1,.[10 µM],.,/,.,.[9.22 µM],/
CCN=C1SC(CC(=O)Nc2ccc(C(F)(F)F)cc2)C(=O)N1CC (configuration not stated),.,.,.,.,.,.
Cc1ccc(C(=O)CN2C(=O)c3ccccc3S2(=O)=O)cc1,.[10 µM],/,/,.,.[9.22 µM],/
Fc1ccc(CSc2ncnc3scc(-c4ccccc4)c23)cc1,.[10 µM],.,.,.,.,?
CCCCn1nnc(NC(=S)NC(=O)c2ccc(-c3cccc(Cl)c3Cl)o2)n1,.[10 µM],/,/,3.55µM,.,.
O=C(c1ccccc1)N1CCc2ccccc21,.,.,28µM,?,.,.
COC(=O)CCC(=O)OC1(C)C(=O)C2=CN(c3ccccc3)C(c3ccc(OC)cc3)=CC2=C(Br)C1=O (configuration not stated),.[10 µM],.[7.66 µM],.,3.5µM,/,.[9.22 µM]
Cc1ccc(C2=Nc3ccccc3NC(C)(c3ccc(C)o3)C2)o1 (configuration not stated),.[0.074 µM],.,.,22µM,.,.
COc1ccc(C(=O)OCC(N)=O)cc1[N+](=O)[O-],/,.,.,.,.,.
COc1cc(NC(=S)NCc2cccs2)cc(OC)c1,?,.,18µM,.,.,.
Cc1scc(-c2n[nH]c(=S)n2C(C)c2ccccc2)c1C (configuration not stated),.[10 µM],.,25.1µM,?,.,?
Cc1ccc(C2C3=C(CC(C)(C)CC3=O)OC3=C2C(=O)CC(C)(C)C3)cc1,/,.,/,.,/,.
COc1ccccc1-c1cc(C(F)(F)F)nc(S(=O)(=O)CCCC(=O)N2CCOCC2)n1,.,.,14.1µM,.,.[9.22 µM],?
CCC(C)NC(=O)C1CCC(=O)N(c2ccc3c(c2)OCO3)C1c1ccc(OC)cc1 (configuration not stated),.[10 µM],.,.,6.3µM,.,.
O=C(Nc1cc(C(F)(F)F)ccc1Cl)C(Sc1nnc(-c2cccs2)o1)c1ccccc1 (configuration not stated),.[10 µM],/,/,1µM,.,?
CSc1ccccc1NC(=O)CNCCCN1CCOCC1,.[10 µM],/,/,/,.[9.22 µM],/
CN(C)S(=O)(=O)c1cc(NC(=O)CN2CCc3ccccc32)ccc1Cl,?,/,/,1.6µM,.,/
CNC(=S)N/N=C(\C)c1ccc2c(c1)OCCO2,.[10 µM],.,.,2.8µM,.,.
SMILES,HTT cytoprotect,KinaseGlo FLuc,HPGD block,ALDH1A1 inh,HttQ103 aggreg,LMNA splice mod
Cc1ccccc1C(=O)c1cccn1CC(=O)NCCN1CCN(c2cccc(C)c2C)CC1,.,.,.,.,?,?
C/C(=N/NC(=O)Cc1cc(=O)[nH][nH]1)c1ccc([N+](=O)[O-])cc1,.[1.9 µM],.,.,.,.,.
COc1ccccc1CNC(=O)c1cccc(-c2ccccc2OC)n1,.,.,7.9µM,32µM,/,/
Cn1c(CC(=O)Nc2ccc(Cl)c(Cl)c2)nnc1SCC(=O)N1CCN(c2ccccc2)CC1,.,.,.,.,?,.
Clc1ccc(-n2ncc3c(NCc4ccco4)ncnc32)cc1,.,.,.,.,?,?
Cc1noc(C)c1COC(=O)c1cnc(Cl)c(Cl)c1,.,.,/,0.562µM,.,.
N#CCCN1CCN(C(=S)c2ccc(-c3ccc(Cl)cc3)o2)CC1,.,.,20µM,4.47µM,.,?
Nc1ccccc1-c1nc2ccccc2[nH]1,.[0.074 µM],.,?,?,.,.
Cc1cccc(CN(CC(=O)N/N=C/c2ccco2)S(=O)(=O)c2ccc(Cl)cc2)c1,.,.,.,.,.[9.22 µM],.
COc1ccc(NC(=O)C(Cl)=C(Cl)Cl)cn1,.[10 µM],.,/,?,?,?
CSc1ccccc1NC(=O)c1ccc(Cl)s1,.,.,20µM,?,.,.
CCN(C(=O)COC(=O)CNC(=O)c1ccc(C)c(C)c1)C1CCS(=O)(=O)C1 (configuration not stated),.[10 µM],.,.,25µM,.,.
O=C(CSc1nc2c(sc3ccccc32)c(=O)n1CCc1ccccc1)NCc1ccco1,.,.,.,.,.[9.22 µM],.
Cc1c(N2C(=O)CSC2c2ccccc2)c(=O)n(-c2ccccc2)n1C (configuration not stated),.[10 µM],/,/,/,.[9.22 µM],/
COC(=O)[C@@]1(Cc2ccc(F)cc2)[C@H]2c3cc(C(=O)N4CCCC4)n(Cc4ccc(C)c(F)c4F)c3C[C@H]2CN1C(=O)c1ccccc1,?,.,.,.,/,/
COC(=O)c1ccc(-c2ccco2)n1Cc1ccccc1Cl,.,.,?,?,.,.
O=C1N=C(N2CCc3ccccc3C2)S/C1=C\c1cccc(O)c1,.[10 µM],.,5µM,2.5µM,.,.
CCN(C(=O)COC(=O)c1ccc(Cl)nc1)C1CCS(=O)(=O)C1 (configuration not stated),/,.,/,.,.,/
O=c1cc(-c2ccccc2)oc2cc(O)c(O)cc12,.,.,18µM,.,/,/
COC(=O)c1ccc(-c2ccco2)n1Cc1nc(-c2ccc(OC)c(OC)c2)oc1C,.,.,?,7.9µM,.,?
S=C(Nc1ccccc1)N1N=CCC1c1ccccc1 (configuration not stated),.,.,.,?,.,.
CCCCNC(=S)N(C)N=C1CCC(c2ccccc2)CC1 (configuration not stated),.[10 µM],.,/,0.63µM,.,?
O=C1C=CC2=C3c4cc(O)c(O)cc4C[C@@]3(O)COC2=C1,?,.,11.2µM,.,/,/
C[C@H](NC(=O)c1nc[nH]c1C(=O)N[C@@H](Cc1ccccc1)C(=O)OC(C)(C)C)c1ccccc1,.[10 µM],/,/,18µM,.[9.22 µM],/
COc1ccc(NC(=O)COC(=O)CCCOc2ccc(Cl)cc2Cl)cc1Cl,.[10 µM],.,28.2µM,.,.,.
SMILES,HTT cytoprotect,KinaseGlo FLuc,HPGD block,ALDH1A1 inh,HttQ103 aggreg,LMNA splice mod
CC/C=C\C/C=C\C/C=C\C/C=C\C/C=C\C/C=C\CCC(=O)O,.,.,.,22.4µM,.,/
COc1ccc(C2=Nc3ccccc3OC2)cc1,.,.,.,22µM,.,?
COC(=O)c1sc(NC(=O)COc2ccccc2)nc1C,.,.,.,.,.[9.22 µM],.
O=C(CN1CCCCC1)n1c2ccccc2c2ccccc21,.[10 µM],/,/,/,.[9.22 µM],/
CC1(C)CC(=O)C(C(c2ccncc2)C2C(=O)CC(C)(C)CC2=O)C(=O)C1,.,.,.,.,.,.
C=C(C)C1CC=C(C)/C(=N/NC(=S)Nc2ccccc2)C1 (configuration not stated),/,.,.,35µM,.,?

# Source: PubChem
